Test results as given in ChEMBL document CHEMBL3988442, “University of Dundee, Small-Polar-MMV Screening Library” (2021).
The campaign covered roughly 48,000 compounds. About 13,000 (27%) showed an effect of 50% or more. This is one part of the list.

Tested on: Wolbachia pipientis
Assay: Anti-Wolbachia Cell-Based Screen
Assay type: functional
Set-up: scale not given: in the data most compounds retested in dose-response had high values
Conditions: 5 µM

Row | SMILES | Percent Effect
1 | CCS(=O)(=O)N1Cc2c(Cn3cccc3)nn(C(C)C)c2C1 | 3.857%
2 | Cc1ccccc1S(=O)(=O)NC(=O)CSc1ccc2c(c1)OCCO2 | -12.34%
3 | Cc1cccc(C(C(=O)NCC2(Cn3nc(C)cc3C)CC2)N(C)C)c1 (stereo unspecified) | -2.816%
4 | COC(=O)NCCCn1ccnc1-c1ccccc1 | 181.6%
5 | CCn1nc(CC(C)C)cc1C(=O)N1CC(c2ccncc2)C1 | 2.203%
6 | CCCn1cc(C(=O)NCc2nnc(-c3ccc(C)nc3)o2)c(C)n1 | 141.9%
7 | COCCN1C(=O)CCC12CCCN(C(=O)CC1CC1)CC2 (stereo unspecified) | 103.4%
8 | Cc1cnn(CC2CCCN2Cc2nnsc2Cl)c1 (stereo unspecified) | -1.868%
9 | CCc1ccc(CN2CCCCC2c2n[nH]cc2-c2cc(C)no2)cc1.Cl (stereo unspecified) | 131.5%
10 | CCOCC1CN(S(=O)(=O)C2CC2)Cc2nn(C)cc21 (stereo unspecified) | -10.65%
11 | CN(Cc1ccoc1)C(=O)C1CC(=O)N(Cc2ccncc2)C1 (stereo unspecified) | 3.123%
12 | Cn1ccnc1C(=O)N1CCC2(CCN2Cc2ccc(F)cc2)C1.O=C(O)C(F)(F)F (stereo unspecified) | 107.3%
13 | COc1cc(F)c(C(=O)NCc2cc(C)on2)c(F)c1 | -19.16%
14 | CC(C)N(C)S(=O)(=O)N1CCCC1C(=O)N1CCSCC1 (stereo unspecified) | -16.03%
15 | CC(=O)NCCC(=O)NCC1(c2c(F)cccc2F)CCCC1 | 8.916%
16 | Cc1cc(C)cc(C(=O)NCCCNc2ncccn2)c1 | -23.32%
17 | CCn1cnnc1CNC(=O)N1CCN(c2nc(C)c(C)s2)CC1 | 1.256%
18 | CCOC(=O)C1CN(S(=O)(=O)CC)Cc2ncn(CC)c21 (stereo unspecified) | 10.83%
19 | COc1ccnc(N(C)Cc2csc(C)n2)n1 | -11.41%
20 | CN(C)S(=O)(=O)N1CCC(Oc2ccc(C#N)cn2)CC1 | -10.68%
21 | COCCCNC(=O)C1CN(C(=O)c2cnccn2)C1 | 10.57%
22 | CN(C)C(=O)N1CCN(Cc2nc3ccccc3[nH]2)[C@H]2CS(=O)(=O)C[C@H]21 | -17.35%

Row | SMILES | Percent Effect
23 | COc1ccc(-c2cn3c(n2)CO[C@@H](CNCc2nccn2C)C3)cc1 | 1.884%
24 | CN(C)CC1CN(c2cnc3ccccc3n2)CCO1 (stereo unspecified) | 11.03%
25 | O=C(NC1CC1)N1CC[C@H](OCC2CC2)[C@@H]1Cc1cccnc1.O=C(O)C(F)(F)F | -2.258%
26 | Cc1cc(C)c(CNC(=O)NCc2ccc3c(c2)CCC3)c(=O)[nH]1 | -7.046%
27 | Cn1cc(CNc2ccc(CCN3CCC(C(N)=O)CC3)cc2)cn1 | -15.36%
28 | COC(=O)c1cccn1C1CCN(C(=O)c2cn[nH]c2C)CC1 | 1.064%
29 | Fc1cnc(N2CCc3nnc(COc4ccccn4)n3CC2)nc1.O=C(O)C(F)(F)F | 2.887%
30 | COCC(=O)NCc1cc(=O)n2c(n1)CN(C)CCC2.O=C(O)C(F)(F)F | 104.3%
31 | N#CC(NC(=O)CCCOc1cccnc1)c1ccc(F)cc1F (stereo unspecified) | 86.86%
32 | c1cc(-c2nc3c(c(NCCc4c[nH]cn4)n2)CCNCC3)ccn1 | 6.655%
33 | COc1ccc(-c2noc([C@@H]3C[C@@H](O)CN3C3CCOCC3)n2)cc1 | 13.77%
34 | O=C(C1CCOCC1)N1CC[C@@H](O)[C@@H]1Cc1ccncc1 | 93.36%
35 | CCc1nc(CN2CCCC(N(C)CCc3cccs3)C2)no1 (stereo unspecified) | 105.7%
36 | COc1ccc(CN(C)CC2(O)CCNC2)cc1 (stereo unspecified) | 119.3%
37 | COc1ccc(Oc2cccnc2)cc1CN1CCCC1 | 40.81%
38 | Cc1ccc(-c2ccsc2C(=O)NC2CCS(=O)(=O)C2)cc1 (stereo unspecified) | -8.809%
39 | CS(=O)(=O)N1CCC(C(=O)NC(Cc2ccsc2)c2cccnc2)CC1 (stereo unspecified) | 127.1%
40 | Cc1nn(C)cc1CN1CCCCCC1c1ccc(Cl)cc1 (stereo unspecified) | 98.47%
41 | Cl.O=C(NCCn1nc(C2CCNC2)c2cccnc21)C1CC1 (stereo unspecified) | 104.4%
42 | Cc1cc(C)cc(NC(=O)Cc2c(C)nc3c(c2C)c(=O)[nH]n3C)c1 | 3.943%
43 | Cc1nc(CN2CC[C@@H]3O[C@@H](C(=O)N4CCOCC4)C[C@@H]32)cs1.O=C(O)C(F)(F)F | 95.13%
44 | CCn1cc(S(=O)(=O)NC(CO)Cc2c[nH]c3ccccc23)cn1 (stereo unspecified) | -10.13%

Row | SMILES | Percent Effect
45 | COc1ccccc1OC1CCN(C(=O)c2cnc(C)s2)CC1 | 3.926%
46 | O=C(NCCOCCO)c1cccnc1Oc1ccc(Cl)cc1 | 144.4%
47 | COc1cc(NC2CCCN(c3ncccn3)C2)cc(OC)c1 (stereo unspecified) | 107.2%
48 | O=C1NCC2(CCCN(C(=O)Nc3ccc4scnc4c3)CC2)O1 (stereo unspecified) | -9.08%
49 | N#Cc1cccc(S(=O)(=O)NC(=O)COC2CCCC2)c1 | 4.791%
50 | CCc1nnc(CN(C)CC2CCCCC2)o1 | 93.73%
51 | CC(C)CN1CCC(c2nnc(CN3CCCC3)n2C2CC2)CC1 | 11.32%
52 | O=C(NCCc1ccccc1)N1CC[C@@H]2CNS(=O)(=O)[C@@H]2CC1 | -17.14%
53 | COCC(=O)NCC1Cn2nnc(-c3ccoc3)c2CO1 (stereo unspecified) | -10%
54 | Cc1ccc(N2CCCC3(CCCC(=O)N3)C2)nn1.O=C(O)C(F)(F)F (stereo unspecified) | -15.09%
55 | Cc1noc(C)c1C(=O)N1CCCC1c1c(C)nn(C)c1Cl (stereo unspecified) | 2.958%
56 | O=C(O)C(F)(F)F.O=C(O)C(F)(F)F.c1cncc(-c2ncnc3c2CCN(Cc2cccs2)CC3)c1 | 89.28%
57 | CS(=O)(=O)NC[C@]12COC[C@H]1CN(CCc1ccccc1)C2.O=C(O)C(F)(F)F | 1.225%
58 | CC(C)N1CC2(CCC1=O)CCN(C(=O)c1cc(F)ccc1Cl)CC2 | -13.76%
59 | O=C(O)C1CN(Cc2cnc(C3CCCCC3)nc2)CCO1 (stereo unspecified) | -13.64%
60 | COc1ccc2c(c1)CC(C1CCOCC1)N(C(=O)c1ccnn1C)C2 (stereo unspecified) | 146.4%
61 | CC(C)[C@@H]1CN(Cc2cnc3c(S(C)(=O)=O)cnn3c2)C[C@H]1N(C)C | -1.352%
62 | O=C(NCc1ccco1)[C@H]1C[C@@H]2CCN(c3cccc(F)c3)C[C@H]2O1.O=C(O)C(F)(F)F | 104.2%
63 | Cn1cc(CNC2CCc3ncnn3C2)c(-c2ccncc2)n1 (stereo unspecified) | 11.86%
64 | O=C(NC1CC1)C1CCCN(c2cccc(C(F)(F)F)n2)C1 (stereo unspecified) | -13%
65 | Cc1noc(CN2CCN(C(C)C(=O)NCc3cccs3)CC2)n1 (stereo unspecified) | 10.97%
66 | CCc1sc(-c2nnc(CNC(C)Cn3cc(C)cn3)o2)cc1C (stereo unspecified) | -3.595%

Row | SMILES | Percent Effect
67 | O=C(COCC1CC1)N1CCN(C(=O)Cc2ccccn2)CC1 | 1.286%
68 | O=C(CCC1CCCCO1)NCc1cnn(-c2ccc(F)cc2F)c1 (stereo unspecified) | 2.583%
69 | Cc1cc(C)n(-c2ccc(C(=O)NCC(CO)Cc3cccs3)cc2)n1 (stereo unspecified) | 87.25%
70 | c1cnc(N2CCO[C@H]3CN(CC4CCCC4)C[C@H]32)cn1 | 112.8%
71 | O=C(O)C(F)(F)F.O=c1cc(CNS(=O)(=O)C2CC2)nc2n1CCCN(CC1CC1)C2 | 107%
72 | CCOC(=O)CCNC(=O)N1CCOC(Cc2cccc(OC)c2)C1 (stereo unspecified) | -8.536%
73 | Nc1nc(CN2CCN(c3nccs3)CC2)cs1 | -10.1%
74 | c1ccc(NCCn2cc(C3CCCNC3)nn2)cc1 (stereo unspecified) | -6.163%
75 | CCOc1ccc(C(=O)NC2CCN(c3ncccn3)CC2)cc1C | 5.908%
76 | Cc1nc(C)c(CN2CCOC(CN(C)c3cccnn3)C2)s1 (stereo unspecified) | -0.1768%
77 | COc1ccc(-n2ccc(C(=O)NCCN3CCC(C)CC3)n2)cc1 | 99.65%
78 | O=C(CCC1CCN(C(=O)c2cnco2)CC1)NCc1cccc(Cl)c1 | 11.71%
79 | COc1ccc(C(O)CNC(=O)NCc2csc(C)n2)cc1 (stereo unspecified) | -1.772%
80 | CN(C)C(=O)N1CCC(C(=O)NCCNc2ncccc2C#N)CC1 | -1.068%
81 | COC(=O)c1cccc2nc([C@H]3CCN(Cc4ccccc4C)C3)oc12 | 0.4423%
82 | Cc1c(C(C)NC(=O)Nc2ccc(F)c(F)c2)cnn1C (stereo unspecified) | 0.41%
83 | N#CCCN(Cc1ccco1)C(=O)COC1CCCCC1 | 5.394%
84 | Cc1cnn(CCC(=O)N2CCN(c3ncccc3Cl)CC2)c1 | 8.116%
85 | COc1ncccc1CNC(=O)C1=NN(c2ccccc2)C(=O)CN1 | 17.13%
86 | CCC(CNS(C)(=O)=O)Oc1ccccc1C (stereo unspecified) | 8.016%
87 | Cc1nn(C)c(Cl)c1C1CCCN1C(=O)c1cccc(C#N)c1 (stereo unspecified) | 117.2%
88 | CCc1nc(CN(C)C(=O)c2cc(NC(C)=O)ccc2Cl)no1 | -10.82%

Row | SMILES | Percent Effect
89 | OC(CN(Cc1ccccc1)Cc1ccncc1)c1cccs1 (stereo unspecified) | 13.62%
90 | CCCOC1CCCN(Cc2nc(-c3cccs3)oc2C)C1 (stereo unspecified) | 5.158%
91 | Cl.O=S1(=O)CCC(NCCn2cncc2-c2ccc3c(c2)CCCO3)C1 (stereo unspecified) | 81.24%
92 | CC(C)CC(=O)N1CCN(c2cc(N(C)C)cnn2)CC1 | 10.83%
93 | Cc1cc(-c2cnc(NC3CCCC3)nc2-c2ccoc2C)on1 | -4.074%
94 | COc1ccnc(N2CCN(C(=O)c3cscn3)CC2)n1 | 2.321%
95 | O=C(c1scc2c1OCCO2)N1CCOC(CCc2ccccc2)C1 (stereo unspecified) | -26.43%
96 | Cn1cc(CNC2CCOCC2)c(-c2cc3ccccc3o2)n1 | 2.257%
97 | CCOC(=O)CSc1ccc(-c2nc(CC)no2)cn1 | -9.081%
98 | CC(C)C1CN(Cc2nccn2C(C)C)CCC(=O)N1CC1CC1 (stereo unspecified) | -13.37%
99 | COCC1CN(CC2CC2)Cc2nn(C)cc21.O=C(O)C(F)(F)F (stereo unspecified) | -11.2%
100 | CN(C)[C@@H]1CO[C@H](CNC(=O)Nc2ccccc2)[C@H]1O | -15.17%
101 | CCn1ccnc1C1CCN(C(=O)Nc2ccc(OC)cc2)CC1 | -6.796%
102 | COc1cc(C)cc(C(C(=O)O)N(C)Cc2ccon2)c1OC (stereo unspecified) | -2.337%
103 | O=C(O)C(F)(F)F.O=C(c1cnccn1)N1CCCC2(CCN(Cc3ccsc3)C2)C1 (stereo unspecified) | 100.1%
104 | COc1ccc(CC(=O)NC(CC(=O)O)c2ccc(F)cc2)cc1OC (stereo unspecified) | 11.02%
105 | Cc1cccc(-c2nc(C)nn2CN2CCC3(CC2)OCCO3)c1 | 0.3778%
106 | Cc1nc(C(C)C)cc(N2CCC3(CCC(=O)N(CC4CC4)C3)CC2)n1 | 0.1735%
